Screening results deposited in PubChem by National Center for Advancing Translational Sciences (NCATS).
MCF10A rerep: DNA re-replication induction in MCF 10a cells | Potency, µM (doses to about 46.1 µM), for the others: at the top dose activity, positive = re-replication, actives largely listed as activators | AID 624296 | MCF 10A DNA re-replication, Hoechst nuclear intensity, 48 h | 2.9% of 350,000 active; note: % of control where 0% means no effect; nearly all actives have a fitted effect of over 50% in size
HT1080-NT tox: kills 2HG-producing HT-1080-NT fibrosarcoma cells; AID 686970; 1.6% of 360,000 active; Potency, µM (top dose mostly 46.1 µM), without a hit: top-dose activity, negative = less viability, most hits filed as cytotoxic; HT-1080-NT fibrosarcoma viability, CellTiter-Glo ATP luminescence, 48 h;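 note: NT is the 2HG producing partner of a matched IDH1 knockdown line; 0% = DMSO-treated cells and -100% = media-only wells without cells; nearly all actives have a fitted effect of over 55% in size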
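Fibrosarcoma NT cells, 750 per well in 5% FBS RPMI, were exposed to compound for 48 hours. Viability: CellTiter-Glo luminescence.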
KB-V1 MDR tox: KB-V1 MDR subline cytotoxicity; KB-V1 MDR cells viability, CellTiter-Glo, 72 h; 3.4% of 400,000 active; AID 1347076; Potency, µM (titrated, usually from 46.1 µM), most hits filed as cytotoxic; note: % is set by controls: 0 for no effect and ±100 for the full control effect; nearly all actives have a fitted effect of over 60% in size
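Cytotoxicity toward P-gp-expressing KB-V1 cells was determined as loss of CellTiter-Glo luminescence after 72 h at 37 degrees C. Compounds were tested in quantitative HTS format across a concentration range, with curves fitted to normalized data.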
HT1080 IDH1KD tx: toxicity to HT-1080 IDH1 knockdown cells (counter line). AID 686971. HT-1080 IDH1 knockdown viability, ATP luminescence, 48 h. 2% of 360,000 active. Potency, µM (top dose mostly 46.1 µM), for inactives: top-dose activity, negative = toxicity, most hits filed as cytotoxic;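 note: 0% = DMSO wells and -100% = cell-free medium wells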
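In this qHTS, HT-1080 cells depleted of IDH1 are exposed for 48 h at 37 °C to compound titrations. Toxicity is scored from CellTiter-Glo luminescence, with DMSO as full viability and medium alone as none.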
KB-3-1 cytotox: KB-3-1 parental cell cytotoxicity; KB-3-1 viability, CellTiter-Glo ATP luminescence, 72 h; Potency, µM (titrated, usually from 46.1 µM), hits mostly cytotoxic; 1.4% of 400,000 active; note: % is set by controls: 0 for no effect and ±100 for the full control effect; nearly all actives have a fitted effect of over 60% in size
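Parental KB-3-1 adenocarcinoma cells in phenol-red-free DMEM with 10% FBS were pin-treated with compounds at several concentrations, incubated 72 h at 37 °C, and viability read by CellTiter-Glo luminescence; concentration-effect curves were fitted after normalization.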
SW480 rereplic: induces DNA re-replication in SW480 colon adenocarcinoma cells; AID 624297; 1.8% of 340,000 active; Potency, µM (series often up to 46.1 µM), inactives show at the highest dose re-replication activation, most hits filed as activators; SW480 DNA re-replication, Hoechst DNA content imaging, 48 h; note: % of control where 0% means no effect; nearly all actives have a fitted effect of over 55% in size
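Cells (250 per well) received 23 nL compound or DMSO by pin tool and were kept 48 hr at 37 C, 5% CO2. Nuclei were then stained with Hoechst for 40 min and scanned for DNA content.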
* marks the source's active call; other numbers are inactive results; i = inactive; ? = inconclusive; . = no result shown; [ ] = another dose, or the depositor's remark. Shown are actives, neighbours in structure and some others; about 8% of the full set was active somewhere. Calls come from the whole dose curve; as a rule, active = well fitted curve in the direction sought with a large enough effect; inconclusive = small, poorly fitted or top-dose-only effect, or another doubt; inactive = no such curve, though single readings can be large; an effect the other way counts as inactive or inconclusive. Potency is the fitted concentration of half-maximal effect.

SMILES | MCF10A rerep | HT1080-NT tox | KB-V1 MDR tox | HT1080 IDH1KD tx | KB-3-1 cytotox | SW480 rereplic
O=C(CC1Sc2ccccc2NC1=O)OC(C(=O)NCCc1ccccc1)c1cccnc1 (stereo not drawn) | 0% | 0% | ? | 0% | i | -25%
COc1ccc(Cl)cc1NC(=O)CN(C)C(=O)CCSc1ccc(C)cc1 | -3% | -4% | i | -3% | i | -6%
Cc1ccccc1Cn1c(CN2CCC(C(=O)NCCc3ccccc3)CC2)cc2ccccc21 | . | . | i | . | i | .
COC(=O)c1cc2c(n1S(=O)(=O)c1ccc(C)cc1)C(=O)C(=O)c1[nH]cc(C(=O)OCc3ccccc3)c1-2 | 8% | 9.2µM* | 7.3µM* | 3.7µM* | 3.3µM* | ?
CCN(CC)S(=O)(=O)c1cccc(C(=O)Nc2cccnc2)c1 | -3% | 5% | 21µM* | 6% | i | -4%
C/C(=N\NC(=O)c1ccc(Cl)cc1)c1ccc(Br)s1 | 8% | -27% | i | -8% | ? | -1%
O=S(=O)(c1ccccc1)N1CCC(n2cnc3ccccc32)CC1 | 5% | 6% | ? | -1% | i | -5%
O=S(=O)(CCNCCc1ccccc1)NCc1ccccc1 | -5% | 8% | i | 3% | i | 33%
O=C(CSc1nnc(-c2cccs2)o1)c1cccs1 | 3.7µM* | 0% | i | 4% | i | ?
COc1ccc(N2CC(C(=O)NC3=NCCS3)CC2=O)cc1 (stereo not drawn) | -3% | 10% | i | 7% | i | 120%[1.84 µM]
Oc1ccc2ccccc2c1CNc1ccc2ccccc2c1 | 21µM* | ? | ? | 21µM* | ? | ?
COc1ccc(Cn2c(O)c(C=Nc3ccc(O)cc3)c3ccccc3c2=O)cc1 | 6.5µM* | -21% | 21µM* | ? | ? | ?
Cc1cccn2c(=O)c3cc(C(=O)NCC4CCCO4)c(=N)n(CC4CCCO4)c3nc12 (stereo not drawn) | 4.6µM* | 7% | i | -3% | i | 3.7µM*
CC1CN(c2nc3ccccc3cc2-c2ccccc2)CC(C)O1 (stereo not drawn) | 21µM* | -21% | i | -13% | i | -1%
Cc1cc(C)cc(Nc2ncnc3nc[nH]c23)c1 | 10% | 8% | i | -14% | i | -5%
Cc1ccc(NC(=O)CCC(=O)NNC(=O)COc2ccc([N+](=O)[O-])cc2)c(C)c1 | 1.6µM* | 2% | i | 3% | i | 2%
O=C(CNC(=O)c1ccc(Cl)cc1)NNC(=O)c1ccc(Br)cc1 | 4% | 0% | . | 8% | . | 0%
CC(C)c1[nH]nc2c1C(c1cccs1)C(C#N)=C(N)O2 (stereo not drawn) | 3% | ? | i | -19% | ? | ?
O=c1[nH]c2cc3c(cc2cc1C(c1nnnn1Cc1ccccc1)N1CCCc2ccccc21)OCO3 (stereo not drawn) | 3.7µM* | -27%[9.24 µM] | i | ? | ? | 17%
COc1cc(C2=NOC(C(=O)Nc3ccc(C)cc3)C2)cc(OC)c1OC (stereo not drawn) | 0% | 4% | i | -16% | i | 3%
COC(=O)C(NC(=O)c1ccccc1)c1ccccc1 (stereo not drawn) | 3% | 4% | i | 6% | i | 1%
Cc1ccc2nc(-c3ccccc3)c(Cc3ccsc3)n2c1 | . | 1% | 21µM* | -6% | ? | .
C=CCn1c(NCCc2ccccc2)nc2c1c(=O)n(C)c(=O)n2C | 7% | -15% | 9.2µM* | ? | ? | 0%
CCOC(=O)c1cnn(CCOC(=O)c2ccc(OC)cc2)c1NC(=O)c1ccc(OC)cc1 | -3% | -4% | ? | -4% | i | 7%
CC(C)CSC1=NSC2=NC(=O)/C(=C\c3cccs3)C(=N)N12 | 21µM* | -1% | ? | -14% | ? | 10%
SMILES | MCF10A rerep | HT1080-NT tox | KB-V1 MDR tox | HT1080 IDH1KD tx | KB-3-1 cytotox | SW480 rereplic
COc1ccc(C(=O)c2cn[nH]c2-c2ccc(C)cc2O)cc1 | 4% | 10% | ? | 18% | i | -4%
C(=N\n1cnnc1)/c1cn(Cc2ccccc2)c2ccccc12 | ? | -30% | 15µM* | ? | i | -3%
Cc1cccc(NCc2nnc(-c3ccccc3)o2)c1C | -2% | -17% | 18µM* | -18% | i | -9%
O=[N+]([O-])c1cccc(-n2nnnc2CNCc2ccccc2)c1 | 1% | 3% | i | 10% | i | ?
CN(CC(=O)Nc1sccc1C#N)S(=O)(=O)c1ccc(F)cc1 | -22% | -11% | i | 2% | i | -475%
CCNc1ccc(Br)cc(C(=O)/C=C/c2ccc(Cl)cc2)c1=O | 13µM* | ? | 18µM* | ? | 16µM* | ?
Cc1ccc(-c2nn(-c3ccccc3)cc2CN(Cc2ccccc2)C(=O)c2ccco2)o1 | 16µM* | ? | ? | ? | ? | ?
O=C(Nc1nc2ccc(F)cc2s1)c1ccccn1 | 18µM* | ? | i | 8.2µM* | ? | 5.2µM*
O=C(CCc1nc(-c2ccccc2F)no1)Nc1ccc(Oc2ccccc2)cc1 | ? | 15µM* | ? | 16µM* | ? | ?
COc1ccc(Cn2c(O)c(C=Nc3ccccc3)c3ccccc3c2=O)cc1 | -2% | 7% | i | 6% | i | -15%
CCN(CC(=O)Nc1ccccc1-c1ccccc1)Cc1nc2ccccc2c(=O)[nH]1 | 6.5µM* | 5.8µM* | ? | 4.6µM* | 8.2µM* | ?
CC(=O)Nc1cc(-c2cccc(C(=O)NCCN(C)C)c2)cn2c(-c3ccc(C(C)=O)cc3)cnc12 | . | 18µM* | i | ? | ? | .
COCCn1c(C)cc(C2=NNC(=Nc3ccccc3F)SC2)c1C | 19% | -1% | 12µM* | -10% | 18µM* | 5%
CC1(C)C2CCC1(C)C(SC(=N)N)C2 (stereo not drawn) | 12% | -6% | 18µM* | -13% | i | ?
CCN1CCN(c2cc(C)c3cc(NC(=S)N4CCCCC4)ccc3n2)CC1 | ? | ? | ? | ? | i | ?
CN(c1ccccc1C(=O)N1CCN(Cc2ccc3c(c2)OCO3)CC1)S(C)(=O)=O | -4% | 1% | i | 2% | i | 0%
CCOc1ccccc1OCCCC(=O)Nc1cc(S(=O)(=O)N2CCOCC2)ccc1OC | -19% | -14% | i | -2% | i | ?
